{"source": "PubChem BioAssay AID1159580", "about": "(chemical genetic matrix, 2015)", "experiment": "chemical genetic growth profiling, strain panel (AID 1159580);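 note: tested at 20 µM; growth read once vehicle control cultures reached saturation at 30 °C; 1 = growth at the plate median or of vehicle wells; lower values mean less growth of the strain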", "details": "S. cerevisiae deletion strains, growth OD", "note": "“And” between values parts separate entries of the source, which are not always exact repeats. Identical values can stand only once. Screen size: about 5,500 compounds; about 2,000 (36%) were called active. About 18% were inconclusive and are not listed. Cut-off read from the data, not from the text of the source: active = normalized growth mostly below about 0.91 (no sharp cut-off); inconclusive = no clear call, values can overlap the other calls; inactive = mostly above about 0.92. The list shows a part of the results. Some structures have more than one record in an assay (separate samples or runs), and their calls can disagree."}
{"smiles": "CCN(CC)CCCC(C)Nc1c2ccc(Cl)cc2nc2ccc(OC)cc12", "note": "(stereo unspecified)", "values": [{"measurement": "normalized growth", "setting": "locus YAL013W, strain DEP1, stronger effect = lower value", "value": "0.992 (inactive)"}, {"measurement": "normalized growth", "setting": "locus YAL021C, strain ccr4, stronger effect = lower value", "value": "0.906 (active)"}, {"measurement": "normalized growth", "setting": "locus YAL026C, strain drs2, stronger effect = lower value", "value": "0.994 (inactive)"}, {"measurement": "normalized growth", "setting": "locus YAL030W, strain snc1, stronger effect = lower value", "value": "1.02 (inactive)"}, {"measurement": "normalized growth", "setting": "locus YAL040C, strain CLN3, stronger effect = lower value", "value": "0.972 (inactive)"}, {"measurement": "normalized growth", "setting": "locus YBL061C, strain skt5, stronger effect = lower value", "value": "1.03 (inactive)"}, {"measurement": "normalized growth", "setting": "locus YBR009C, strain hhf1, stronger effect = lower value", "value": "0.894 (active)"}, {"measurement": "normalized growth", "setting": "locus YBR021W, strain FUR4, stronger effect = lower value", "value": "0.89 (inactive)"}, {"measurement": "normalized growth", "setting": "locus YBR023C, strain chs3, stronger effect = lower value", "value": "0.984 (inactive)"}, {"measurement": "normalized growth", "setting": "locus YBR171W, strain sec66, stronger effect = lower value", "value": "1.05 (inactive)"}, {"measurement": "normalized growth", "setting": "locus YBR229C, strain ROT2, stronger effect = lower value", "value": "0.87 (active)"}, {"measurement": "normalized growth", "setting": "locus YBR231C, strain swc5, stronger effect = lower value", "value": "0.978 (inactive)"}, {"measurement": "normalized growth", "setting": "locus YBR279W, strain paf1, stronger effect = lower value", "value": "0.966 (inactive)"}, {"measurement": "normalized growth", "setting": "locus YCL011C, strain gbp2, stronger effect = lower value", "value": "0.965 (inactive)"}, {"measurement": "normalized growth", "setting": "locus YCL016C, strain dcc1, stronger effect = lower value", "value": "0.844 (active)"}, {"measurement": "normalized growth", "setting": "locus YCL029C, strain bik1, stronger effect = lower value", "value": "0.479 (active)"}, {"measurement": "normalized growth", "setting": "locus YCL061C, strain MRC1 (second series), stronger effect = lower value", "value": "0.917 (active)"}, {"measurement": "normalized growth", "setting": "locus YCL061C, strain MRC1, stronger effect = lower value", "value": "1.01 (inactive)"}, {"measurement": "normalized growth", "setting": "locus YCL069W, strain vba3, stronger effect = lower value", "value": "1.01 (inactive)"}, {"measurement": "normalized growth", "setting": "locus YCR088W, strain abp1, stronger effect = lower value", "value": "1.03 (inactive)"}, {"measurement": "normalized growth", "setting": "locus YDL005C, strain med2, stronger effect = lower value", "value": "1.01 (inactive)"}, {"measurement": "normalized growth", "setting": "locus YDL035C, strain GPR1, stronger effect = lower value", "value": "0.627 (active)"}, {"measurement": "normalized growth", "setting": "locus YDL040C, strain nat1, stronger effect = lower value", "value": "1.03 (inactive)"}, {"measurement": "normalized growth", "setting": "locus YDL074C, strain BRE1, stronger effect = lower value", "value": "0.511 (active)"}, {"measurement": "normalized growth", "setting": "locus YDL101C, strain DUN1, stronger effect = lower value", "value": "0.728 (active)"}, {"measurement": "normalized growth", "setting": "locus YDL134C, strain PPH21, stronger effect = lower value", "value": "0.771 (active)"}, {"measurement": "normalized growth", "setting": "locus YDL185W, strain tfp1, stronger effect = lower value", "value": "1.01 (inactive)"}, {"measurement": "normalized growth", "setting": "locus YDL192W, strain arf1, stronger effect = lower value", "value": "0.669 (active)"}, {"measurement": "normalized growth", "setting": "locus YDR001C, strain nth1, stronger effect = lower value", "value": "1.04 (inactive)"}, {"measurement": "normalized growth", "setting": "locus YDR069C, strain doa4, stronger effect = lower value", "value": "0.989 (inactive)"}, {"measurement": "normalized growth", "setting": "locus YDR101C, strain arx1, stronger effect = lower value", "value": "0.413 (active)"}, {"measurement": "normalized growth", "setting": "locus YDR137W, strain rgp1, stronger effect = lower value", "value": "1.04 (inactive)"}, {"measurement": "normalized growth", "setting": "locus YDR150W, strain NUM1, stronger effect = lower value", "value": "0.945 (inactive) and 0.826 (active)"}, {"measurement": "normalized growth", "setting": "locus YDR159W, strain sac3, stronger effect = lower value", "value": "1.08 (inactive)"}, {"measurement": "normalized growth", "setting": "locus YDR162C, strain NBP2, stronger effect = lower value", "value": "0.802 (active)"}, {"measurement": "normalized growth", "setting": "locus YDR195W, strain ref2", "value": "1.06 (inactive)"}, {"measurement": "normalized growth", "setting": "locus YDR297W, strain sur2, stronger effect = lower value", "value": "1 (inactive)"}, {"measurement": "normalized growth", "setting": "locus YDR318W, strain mcm21, stronger effect = lower value", "value": "0.618 (active)"}, {"measurement": "normalized growth", "setting": "locus YDR334W, strain swr1, stronger effect = lower value", "value": "1.02 (inactive)"}, {"measurement": "normalized growth", "setting": "locus YDR335W, strain msn5, stronger effect = lower value", "value": "1.02 (inactive)"}, {"measurement": "normalized growth", "setting": "locus YDR363W, strain ESC2, stronger effect = lower value", "value": "0.715 (active)"}, {"measurement": "normalized growth", "setting": "locus YDR388W, stronger effect = lower value", "value": "0.695 (active)"}, {"measurement": "normalized growth", "setting": "locus YDR392W, strain spt3, stronger effect = lower value", "value": "0.717 (active)"}, {"measurement": "normalized growth", "setting": "locus YDR502C, strain sam2, stronger effect = lower value", "value": "0.708 (active)"}, {"measurement": "normalized growth", "setting": "locus YEL003W, strain gim4, stronger effect = lower value", "value": "1.01 (inactive)"}, {"measurement": "normalized growth", "setting": "locus YEL037C, strain rad23, stronger effect = lower value", "value": "0.992 (inactive)"}, {"measurement": "normalized growth", "setting": "locus YEL061C, strain CIN8 (second series), stronger effect = lower value", "value": "1.03 (inactive)"}, {"measurement": "normalized growth", "setting": "locus YEL061C, strain CIN8, stronger effect = lower value", "value": "0.907 (active)"}, {"measurement": "normalized growth", "setting": "locus YER002W, strain NOP16, stronger effect = lower value", "value": "1 (inactive)"}, {"measurement": "normalized growth", "setting": "locus YER015W, strain faa2, stronger effect = lower value", "value": "1.01 (inactive)"}, {"measurement": "normalized growth", "setting": "locus YER016W, strain bim1, stronger effect = lower value", "value": "1.02 (inactive)"}, {"measurement": "normalized growth", "setting": "locus YER110C, stronger effect = lower value", "value": "0.908 (inactive)"}, {"measurement": "normalized growth", "setting": "locus YER111C, strain swi4, stronger effect = lower value", "value": "1.02 (inactive)"}, {"measurement": "normalized growth", "setting": "locus YER155C, strain BEM2 (second series), stronger effect = lower value", "value": "0.943 (inactive)"}, {"measurement": "normalized growth", "setting": "locus YER155C, strain BEM2, stronger effect = lower value", "value": "0.997 (inactive)"}, {"measurement": "normalized growth", "setting": "locus YER167W, strain BCK2, stronger effect = lower value", "value": "0.641 (active)"}, {"measurement": "normalized growth", "setting": "locus YFR010W, strain ubp6, stronger effect = lower value", "value": "0.988 (inactive)"}, {"measurement": "normalized growth", "setting": "locus YGL078C, strain dbp3, stronger effect = lower value", "value": "0.817 (active)"}, {"measurement": "normalized growth", "setting": "locus YGL086W, strain mad1, stronger effect = lower value", "value": "0.74 (active)"}, {"measurement": "normalized growth", "setting": "locus YGL167C, strain pmr1, stronger effect = lower value", "value": "1.03 (inactive)"}, {"measurement": "normalized growth", "setting": "locus YGL173C, strain kem1, stronger effect = lower value", "value": "0.997 (inactive)"}, {"measurement": "normalized growth", "setting": "locus YGL227W, strain vid30, stronger effect = lower value", "value": "1.03 (inactive)"}, {"measurement": "normalized growth", "setting": "locus YGL240W, strain doc1, stronger effect = lower value", "value": "1 (inactive)"}, {"measurement": "normalized growth", "setting": "locus YGL248W, strain PDE1, stronger effect = lower value", "value": "0.735 (active)"}, {"measurement": "normalized growth", "setting": "locus YGL253W, strain hxk2, stronger effect = lower value", "value": "0.975 (inactive)"}, {"measurement": "normalized growth", "setting": "locus YGR078C, strain PAC10, stronger effect = lower value", "value": "0.818 (active)"}, {"measurement": "normalized growth", "setting": "locus YGR135W, strain pre9, stronger effect = lower value", "value": "0.739 (active)"}, {"measurement": "normalized growth", "setting": "locus YGR229C, strain SMI1, stronger effect = lower value", "value": "0.754 (active)"}, {"measurement": "normalized growth", "setting": "locus YGR252W, strain gcn5, stronger effect = lower value", "value": "0.643 (active)"}, {"measurement": "normalized growth", "setting": "locus YHR013C, strain ard1, stronger effect = lower value", "value": "0.844 (active)"}, {"measurement": "normalized growth", "setting": "locus YHR027C, strain rpn1, stronger effect = lower value", "value": "1.03 (inactive)"}, {"measurement": "normalized growth", "setting": "locus YHR030C, strain SLT2, stronger effect = lower value", "value": "0.911 (active) and 0.737 (active)"}, {"measurement": "normalized growth", "setting": "locus YHR079C, strain IRE1 (second series), stronger effect = lower value", "value": "0.49 (active)"}, {"measurement": "normalized growth", "setting": "locus YHR079C, strain IRE1, stronger effect = lower value", "value": "0.761 (active)"}, {"measurement": "normalized growth", "setting": "locus YHR094C, strain hxt1, stronger effect = lower value", "value": "0.796 (active)"}, {"measurement": "normalized growth", "setting": "locus YHR129C, strain ARP1, stronger effect = lower value", "value": "0.809 (active)"}, {"measurement": "normalized growth", "setting": "locus YHR142W, strain chs7, stronger effect = lower value", "value": "0.947 (inactive)"}, {"measurement": "normalized growth", "setting": "locus YHR200W, strain rpn10, stronger effect = lower value", "value": "0.786 (active)"}, {"measurement": "normalized growth", "setting": "locus YIL066C, strain RNR3, stronger effect = lower value", "value": "0.798 (active)"}, {"measurement": "normalized growth", "setting": "locus YIL073C, strain SPO22, stronger effect = lower value", "value": "0.69 (inactive)"}, {"measurement": "normalized growth", "setting": "locus YIL125W, strain kgd1, stronger effect = lower value", "value": "0.899 (active)"}, {"measurement": "normalized growth", "setting": "locus YIR030C, strain dcg1, stronger effect = lower value", "value": "0.768 (active)"}, {"measurement": "normalized growth", "setting": "locus YJL092W, strain hpr5, stronger effect = lower value", "value": "1.02 (inactive)"}, {"measurement": "normalized growth", "setting": "locus YJL095W, strain BCK1 (second series), stronger effect = lower value", "value": "1.03 (inactive)"}, {"measurement": "normalized growth", "setting": "locus YJL095W, strain BCK1, stronger effect = lower value", "value": "0.622 (active) and 0.668 (active)"}, {"measurement": "normalized growth", "setting": "locus YJL115W, strain asf1, stronger effect = lower value", "value": "1.03 (inactive)"}, {"measurement": "normalized growth", "setting": "locus YJL129C, strain trk1, stronger effect = lower value", "value": "1.02 (inactive)"}, {"measurement": "normalized growth", "setting": "locus YJL134W, strain LCB3, stronger effect = lower value", "value": "1.01 (inactive)"}, {"measurement": "normalized growth", "setting": "locus YJL154C, strain vps35, stronger effect = lower value", "value": "1.04 (inactive)"}, {"measurement": "normalized growth", "setting": "locus YJL164C, strain tpk1, stronger effect = lower value", "value": "0.911 (active)"}, {"measurement": "normalized growth", "setting": "locus YJL166W, strain qcr8, stronger effect = lower value", "value": "0.942 (inactive)"}, {"measurement": "normalized growth", "setting": "locus YJL168C, strain set2, stronger effect = lower value", "value": "1.02 (inactive)"}, {"measurement": "normalized growth", "setting": "locus YJL187C, strain SWE1 (second series), stronger effect = lower value", "value": "0.453 (active)"}, {"measurement": "normalized growth", "setting": "locus YJL187C, strain SWE1, stronger effect = lower value", "value": "1.01 (inactive)"}, {"measurement": "normalized growth", "setting": "locus YJR043C, strain POL32, stronger effect = lower value", "value": "0.79 (active)"}, {"measurement": "normalized growth", "setting": "locus YJR066W, strain TOR1, stronger effect = lower value", "value": "0.558 (active)"}]}
